Compounds with a hit are over-represented: about 3.5% of the library has one in this group of screens.
SKN-1 inh: suppressors of acrylamide-induced Pgst-4::GFP reporter in worms, primary screen, SKN-1 inhibitor project, whole organism, uHTS, GFP/RFP fluorescence ratio, strain VP596. C. elegans VP596 Pgst-4::GFP/RFP ratio, 24 h. inhibition, % at 21.8 µM. 360,000 compounds, 0.49% hits. AID 624304, 2012;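 active means interference check ratio from 0.5 to 1.5 plus GFP to RFP signal ratio inhibition reaching or exceeding a fixed threshold, cut at about 30% in these data, passing the limit was not always enough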
CHRM1 PAM: human M1 muscarinic receptor positive allosteric modulators, primary screen, CHO-K1 cells, Fluo-8 calcium fluorescence, 1536-well | CHO-K1 hM1, ACh EC20; 0% = ACh EC20, 100% = maximal ACh | activation, % at 3 µM | 360,000 compounds, 0.088% hits | AID 588819, 2011; in the data active means activation above about 19%, passing the limit was not always enough
Target sequence (P11229 whole entry, looked up): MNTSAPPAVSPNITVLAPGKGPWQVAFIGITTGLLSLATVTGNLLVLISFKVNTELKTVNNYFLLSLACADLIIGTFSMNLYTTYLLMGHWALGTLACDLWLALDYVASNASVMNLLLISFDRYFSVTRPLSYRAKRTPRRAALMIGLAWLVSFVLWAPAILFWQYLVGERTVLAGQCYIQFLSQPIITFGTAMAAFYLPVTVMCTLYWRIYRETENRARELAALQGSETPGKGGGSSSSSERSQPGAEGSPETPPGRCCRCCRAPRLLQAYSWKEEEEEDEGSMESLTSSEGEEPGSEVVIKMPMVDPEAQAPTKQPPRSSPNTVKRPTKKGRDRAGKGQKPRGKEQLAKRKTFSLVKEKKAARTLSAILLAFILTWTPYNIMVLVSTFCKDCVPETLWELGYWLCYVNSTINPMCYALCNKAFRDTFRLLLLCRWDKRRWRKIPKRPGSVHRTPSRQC
CHRM1 antagonist: human M1 muscarinic receptor antagonists, primary screen, CHO-K1 cells, Fluo-8 calcium fluorescence, 1536-well; CHO-K1 hM1, ACh EC80 antagonist; 360,000 compounds, 1.3% hits; inhibition, % at 3 µM;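 active means percent inhibition above its own plate's cutoff, namely the mean of that plate's compound wells plus 3 SD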;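 further: peak over basal fluorescence ratio during 140 s after agonist addition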
Myeloid diff 2: induction of myeloid progenitor differentiation, primary screen, cell-based, flow cytometry, MLPCN library. ER-HoxA9 myeloid progenitors, lysozyme-GFP differentiation. calls only at 10 µM. 360,000 compounds, 1% hits;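 active means normalized GFP-positive differentiation at or above the plate's own cutoff, the solvent-only control mean plus 3 SD; inconclusive means no clear call, values can overlap the other calls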;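 further: cells exposed to compound for four days before flow analysis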
ATG4B inhibitor: ATG4B protease inhibitors, primary screen, biochemical, fluorescence, uHTS; AID 504462, 2011; ATG4B cleavage of LC3-PLA2, NBD-HPC fluorescence, 1 h; Cysteine protease ATG4B (Homo sapiens), Q9Y4P1; 340,000 compounds, 0.51% hits; inhibition, % at 8.33 µM; in the data active means inhibition above about 40%
M1 ag: human M1 muscarinic receptor agonists, primary screen, Fluo-8 calcium fluorescence, CHO-K1 cells, HTS | CHO-K1 hM1, agonist mode; 0% DMSO, 100% acetylcholine EC100 | activation, % at 3 µM | 360,000 compounds, 0.33% hits | AID 588814, 2011;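 active means activation above the run's mean compound activation plus 3 SD, cut at about 16% in these data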;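 further: peak over basal fluorescence ratio within a 140 s kinetic read after compound addition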
Of the large screens only hits and unclear results are named; the others gave an inactive call.

Cc1nc(C(=O)NCc2ccccc2)sc1C1(C)CC(c2ccccc2)=NO1 (stereo not given)	M1 ag 17
C/C=C/c1ccc(OCCOCCNCc2ccccc2)c(OC)c1	none
CCOC(=O)C1CCCN(c2c(C(=O)c3ccccc3)cnc3ccc(OC)cc23)C1 (stereo not given)	CHRM1 antagonist 50.9, M1 ag 61.5
C=CCn1c(SC(C)C(=O)NC2(C#N)CCCCC2)nnc1-c1ccc(OC)cc1 (stereo not given)	CHRM1 antagonist 33
O=C(NCC(c1ccco1)N1CCCCC1)c1ccc(NS(=O)(=O)c2ccc(F)cc2)cc1 (stereo not given)	none
Cc1ccc(C(C(=O)NCc2ccc(F)cc2)N(Cc2ccco2)C(=O)c2snc(C(N)=O)c2N)o1 (stereo not given)	CHRM1 antagonist 35
CCOC(=O)Nc1ccc2c(c1)N(C(=O)N1CCN(C)CC1)c1ccccc1CC2	CHRM1 antagonist 49
CCCCC(=O)/C=C/n1c(=S)oc2ccccc21	SKN-1 inh 39, Myeloid diff 2 inconclusive
CCOC(=O)c1cnn(-c2ccccc2)c1-n1cccc1C(=O)C(=O)Nc1ccc(OC)cc1	CHRM1 PAM 19
CCC(CO)Oc1cc(NC(=O)Cc2ccccc2F)c2ncn(C(C)C)c2c1 (stereo not given)	none
Cc1sc2ncnc(NCCCO)c2c1C	none
Cc1csc(Sc2nc3c(c(=O)[nH]c(=O)n3C)n2Cc2ccccc2Cl)n1	none
Fc1ccc2nc3c(nc2c1)CCCC3	none
Cc1cc(/C=C(\C#N)c2nc3ccccc3[nH]2)c(C)n1C	none
CN(CC(=O)Nc1cc(S(=O)(=O)N2CCCCCC2)ccc1Cl)Cc1ccc2c(c1)OCO2	none
CN(C)c1ccc(/C=C/C(=O)c2cccc(Br)c2)cc1	CHRM1 antagonist 81, M1 ag 164
COC(=O)Nc1ccc(S(=O)(=O)NCc2ccccn2)cc1	none
Cc1cc(/C=C2\SC(N)=NC2=O)c(C)n1-c1ccccc1	none
CCCOc1ccc(C(O)(CCC)CCN2CCCCC2)cc1 (stereo not given)	CHRM1 antagonist 66
CCC(C)Sc1ccc([C@@H]2[C@H]3C(=O)N(C)C(=O)[C@H]3[C@]3(C(=O)OC)CCCN23)cc1 (stereo not given in full)	none
CCC(=O)c1ccc(OCC(O)CN2CCN(C(c3ccccc3)c3ccccc3)CC2)cc1 (stereo not given)	CHRM1 antagonist 70
Cc1ccc(-c2nn(-c3ccccc3)cc2C=C2SC(=S)N(CCS(=O)(=O)O)C2=O)cc1	CHRM1 PAM 28.4 (no result: ATG4B inhibitor)
Cc1nc(NC(=O)c2ccccc2)sc1Cc1ccc2c(c1)OCO2	none
Cc1cc(C)n(Cc2ccc(C(=O)NCc3ccco3)o2)n1	SKN-1 inh 35.8
CCC(=O)c1ccccc1OCCCN1CCC(Cc2ccccc2)CC1	CHRM1 antagonist 92
O=C(NN1C(=O)/C(=C/C=C/c2ccccc2)SC1=S)c1ccncc1	none
CCOc1ccc(NC(=O)CSc2nnc(C3CC3)n2C)cc1S(=O)(=O)N1CCCCC1	none
O=C(Nc1ccc2c3c(cccc13)CC2)c1ccco1	Myeloid diff 2 active
N#Cc1ccsc1NC(=O)CCN1CCN(C(c2ccccc2)c2ccccc2)CC1	CHRM1 antagonist 30
CN(CC(=O)Nc1c(Cl)cccc1Cl)C(=O)c1ccccc1Cc1ccccc1	none
COc1cc(N=Nc2cccc(S(N)(=O)=O)c2)c2ccccc2c1N	Myeloid diff 2 active
COc1cc(NC(=O)CCc2nnc3ccc(N4CCCCC4)nn23)cc(OC)c1OC	Myeloid diff 2 active
COc1ccc2c(c1)C(SCC(=O)NCCc1ccc(Cl)cc1)CC(C)(C)O2 (stereo not given)	Myeloid diff 2 active
Cc1ccc(S(=O)(=O)N(C)C)cc1NC(=O)c1ccccc1SCC(=O)N1CCCC1	none
COc1ccc(C(CNC(=O)c2ccc(C)c(S(=O)(=O)N3CCOCC3)c2)N2CCCC2)cc1 (stereo not given)	none
N#Cc1c(NC(=O)C2CC(c3ccccc3O)=NO2)sc2c1CCC2 (stereo not given)	none
O=C1NC(=O)C2(N1)c1ccccc1-c1ccccc12	none
CCOC(=O)C1=C[C@@H](C2CCCC2)N(S(=O)(=O)c2ccc([N+](=O)[O-])cc2)[C@H]1c1ccccc1	CHRM1 antagonist 44 (no result: ATG4B inhibitor)
Cc1ccc(-c2nnc(N3CCN(C(=O)COc4cccc(C)c4)CC3)c3ccccc23)cc1	Myeloid diff 2 active
CCNC(=O)c1c(NC(=O)c2cc(-c3cc(C)cc(C)c3O)n[nH]2)sc2c1CCCC2	none
COCCNC(=O)c1cccc(NC(=O)C2=C(C)OCCS2)c1	none (no result: Myeloid diff 2)
Cc1ccc(S(=O)(=O)NC2=C(N3CCN(Cc4ccccc4)CC3)C(=O)c3ccccc3C2=O)cc1	Myeloid diff 2 active
Fc1ccc(-c2nc(-c3cccs3)no2)cc1	SKN-1 inh 51
O=C(NS(=O)(=O)NC1CCCCC1)C1=C(N2CCCC2)COC1=O	none
CCOC(=O)C1(CCOc2ccccc2)CCN(Cc2ccc(-n3cccn3)cc2)CC1	none
Clc1ccc(N2CCN(/N=C/c3cccnc3)CC2)cc1	SKN-1 inh 66
CSC1=NSC2=NC(=O)/C(=C/c3coc4ccccc4c3=O)C(=N)N12	CHRM1 antagonist 55.8, M1 ag 78.0
O=C(COC(=O)c1ccc(F)c(S(=O)(=O)N2CCOCC2)c1)NCCc1ccccc1	CHRM1 PAM 27.2
N#Cc1ccsc1NC(=O)COc1ccc(-c2nnco2)cc1	none
Cc1ccc(NC(=O)c2cc(-c3ccco3)on2)cc1C	SKN-1 inh 36
CC[C@@H](NC(=O)[C@@H](Cc1ccccc1)NC(=O)CC[C@H]1O[C@@H](n2ccc(=O)[nH]c2=O)[C@H](O)[C@@H]1O)c1ccccc1	none (no result: ATG4B inhibitor)
COc1cc(/C=N/N(CCO)C2=NS(=O)(=O)c3ccccc32)cc(OC)c1OC	SKN-1 inh 35
CN=c1sc2ccccc2n1CC(O)COCc1ccco1 (stereo not given)	Myeloid diff 2 active
O=C(O)c1oc2ccccc2c1CSc1ccc(Cl)cc1	none
C=C(C)CNC(=S)Nc1cccc(N)n1	none
C[C@H](CO)N1C[C@H](C)[C@@H](CN(C)S(=O)(=O)c2ccccc2)Oc2ccc(NC(=O)C3CCCCC3)cc2C1=O	none
CCN1C=C(C(=O)OC)C(c2cccc(OC)c2OC)C(C(=O)OC)=C1	none
Cc1cc(O)ccc1NC(=O)CCN1C(=O)c2ccc([N+](=O)[O-])cc2C1=O	CHRM1 PAM 28
